Source: PubChem (National Center for Advancing Translational Sciences (NCATS))
ATXN2 expr inh – reduces ATXN2 reporter expression in HEK-293 cells | hit rate 0.72% among 360,000 | HEK-293 ATXN2-luciferase reporter, luminescence, 24 h | Potency, µM (doses to about 57 µM), without a hit: at the top dose activity change, negative = inhibition, most hits filed as inhibitors; note: potency is the fitted concentration of half-maximal effect; % is set by controls: 0 for no effect and ±100 for the full control effect; nearly all actives have a fitted effect of over 55% in size
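ATXN2-luciferase reporter cells (luciferase flanked by upstream and downstream ATXN2 gene portions) were treated 24 h at 37 °C with compounds at up to 57 uM. SteadyGlo luminescence gave expression; GF-AFC fluorescence gave viability.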
LDHA inh – blocks human lactate dehydrogenase A | AID 1347041 | P00338 | hit rate 0.15% among 480,000 | activity change, % (values are at about 110 or 230 µM) | purified LDHA, NADH/diaphorase-resazurin fluorescence; stronger effect = lower value; in the data active = activity change below about -30%; inconclusive = mostly about -25% to -30%;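 note: plate controls were DMSO wells for no effect and wells without enzyme for full effect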
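Resorufin fluorescence (ex540/em590), read at 0 and 20 min after diaphorase/resazurin addition, reports the NADH left after a 5 min room-temperature reaction of 2 nM human LDH5 with 0.06 mM NADH and 0.2 mM pyruvate.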
ATXN viability – reduces viability in counter-screen for ATXN expression inhibitors; S2 cells (HEK-293 line with an ATXN2-luciferase reporter) viability, CellTiter-Fluor protease fluorescence, 24 h; Potency, µM (series often up to 56.7 µM), usual class: cytotoxic; hit rate 0.49% among 400,000; note: potency is the fitted concentration of half-maximal effect; nearly all actives have a fitted effect of over 40% in size
HepG2 tox – kills HepG2 cells in TGF-b inhibitor counter-screen | HepG2 CAGA-GFP viability, ATP luminescence, 18 h | Potency, µM (top dose mostly 46.1 µM), for the others: at the top dose activity change, negative = cytotoxicity, usual class: cytotoxic | hit rate 0.76% among 410,000; note: potency is the fitted concentration of half-maximal effect
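CellTiter-Glo luminescence gave cytotoxicity after 18 hours at 37 degrees C. The cells were HepG2 CAGA-GFP in 1% FBS DMEM, stimulated with 500 pg/mL TGF-beta after compound addition. %Activity was normalised to no-cell wells (complete cell-killing) and DMSO (no toxicity), and curves were fitted and classified.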
TGFb inhibitor – blocks TGF-b signaling; AID 588855; hit rate 1.2% among 410,000; HepG2 CAGA-GFP TGF-b/SMAD3 reporter, GFP fluorescence, 18 h; TGF-beta stimulated, 500 pg/mL final; Potency, µM (top dose mostly 46.1 µM), for the others: at the top dose activity, negative = inhibition, usual class: inhibitors; note: potency is the fitted concentration of half-maximal effect; % is set by controls: 0 for no effect and ±100 for the full control effect; nearly all actives have a fitted effect of over 65% in size
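Read-out: total well GFP (ex488/em500-530) summed from mean per-cell fluorescence. Cells: HEPG2 CAGA-GFP, 1% FBS DMEM, 18 h at 37 degrees C with 500 pg/mL final TGF-beta. Unstimulated wells served as the full-inhibition control; stimulated DMSO wells = 0%.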
mIDH1 inhibitor – inhibitors of human mutant IDH1 R132H | IDH1-R132H enzyme, NADPH consumption, diaphorase/resazurin fluorescence | Potency, µM (top dose mostly 76.6 µM), without a hit: at the highest dose activity change, negative = inhibition, most hits filed as inhibitors | hit rate 0.093% among 390,000 | AID 602179; note: potency is the fitted concentration of half-maximal effect; % is set by controls: 0 for no effect and ±100 for the full control effect; nearly all actives have a fitted effect of over 65% in size
Target sequence (O75874 whole entry R132H, stated change not applied): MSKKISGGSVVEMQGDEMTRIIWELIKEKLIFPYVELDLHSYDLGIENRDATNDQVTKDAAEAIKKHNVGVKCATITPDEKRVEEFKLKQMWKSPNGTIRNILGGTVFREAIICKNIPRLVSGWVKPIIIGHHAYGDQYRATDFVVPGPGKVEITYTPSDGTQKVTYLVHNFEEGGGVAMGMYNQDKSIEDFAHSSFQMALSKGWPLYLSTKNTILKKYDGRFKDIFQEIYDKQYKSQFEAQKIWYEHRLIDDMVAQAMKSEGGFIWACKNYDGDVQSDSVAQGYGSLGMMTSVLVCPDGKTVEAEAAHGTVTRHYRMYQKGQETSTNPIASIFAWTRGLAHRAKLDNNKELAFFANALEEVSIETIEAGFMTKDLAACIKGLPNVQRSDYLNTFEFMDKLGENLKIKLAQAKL
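IDH1-R132H (0.5 ug/mL) preincubated 30 min with compound, then NADPH (0.016 mM) and alpha-KG (2 mM) added; 80 min at RT, pH 7.5. Remaining NADPH coupled via diaphorase/resazurin to fluorescence (540/590 nm); concentration-response curves normalized to no-enzyme control.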
Resorufin autofl – interferes with resorufin fluorescence in IDH1 counter-screen. AID 623980. Resorufin detection reagent fluorescence interference, cell-free. inhibition of signal, % at 51.2 µM. 750 tested, under 10 active. shares compounds with mIDH1 inhibitor;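 note: 0% = wells with normal resorufin and full inhibition = wells lacking resorufin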
WT IDH1 inh – wild-type IDH1 (human) inhibition counterscreen | shares compounds with mIDH1 inhibitor | WT IDH1 enzyme, NADPH diaphorase/resazurin fluorescence | Potency, µM (series often up to 115 µM), for inactives: at the top dose activity change, negative = inhibition, most hits filed as inhibitors | hit rate 9% among 750;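 note: potency is the fitted concentration of half-maximal effect; 0% = full WT IDH1 enzyme control and full inhibition = no enzyme wells; nearly all actives have a fitted effect of over 55% in size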
Target sequence (O75874 whole entry, looked up): as the sequence (O75874 whole entry R132H, stated change not applied) above, with H132R counted along it
mIDH1 confirm – inhibits human mutant IDH1 enzyme in cherrypick confirmation | shares compounds with mIDH1 inhibitor | Potency, µM (titrated, usually from 76.6 µM), for inactives: at the highest dose activity change, negative = inhibition, most hits filed as inhibitors | hit rate 83% among 750 | IDH1 R132H enzyme, NADPH diaphorase/resazurin fluorescence; note: potency is the fitted concentration of half-maximal effect; nearly all actives have a fitted effect of over 50% in size
* hit, by the source's call; i = inactive; ? = inconclusive; / = no result shown. Most compounds without a hit are left out; they make up all but 2.2% or so of the library. Unless noted, calls come from the whole dose curve; as a rule, active = well fitted curve in the direction sought with a large enough effect; inconclusive = small, poorly fitted or top-dose-only effect, or another doubt; inactive = no such curve, though single readings can be large; an effect the other way counts as inactive or inconclusive.

SMILES | ATXN2 expr inh | LDHA inh | ATXN viability | HepG2 tox | TGFb inhibitor | mIDH1 inhibitor | Resorufin autofl | WT IDH1 inh | mIDH1 confirm
CCn1c(=O)c2cc(C(=O)N(C)c3cc(C)ccc3OC)sc2c2ccccc21 | / | 0.6 | ? | -24.6% | ? | ? | -6.0 | 0.8% | 31.6µM*
OC(CNC1CCCCC1)CNC1CCCCC1 | / | -1.3 | ? | -15.3% | -0.1% | 4.1% | / | / | /
O=C(CC1CCCC1)NC12CC3CC(CC(C3)C1)C2 | / | 0.3 | / | / | / | / | / | / | /
Cc1cc2oc(C(=O)NCc3ccc(S(N)(=O)=O)cc3)c(C)c2cc1C | -24.7% | -8.9 | i | 0.9% | -4.0% | -1.9% | / | / | /
CCC(=O)Oc1ccc2c(=O)c(-c3ccc4ccccc4n3)c(CC)oc2c1C | 3.7% | -6.5 | i | 15.5% | 14.7% | 52.1µM* | -9.1 | 1.8% | 7.08µM*
N#Cc1ccc(S(=O)(=O)N2CCN(C(=O)c3cn[nH]c3-c3ccccc3)CC2)cc1 | / | -5.4 | / | / | / | / | / | / | /
CCOC(=O)CC(=O)CSc1nc2c(sc(=S)n2-c2ccc(OCC)cc2)c(=O)[nH]1 | -23.4% | 9.6 | i | 4.3% | ? | 6.4% | / | / | /
CCOc1ccc(CN(C)C(=O)Cc2c[nH]c3ccccc23)cc1 | 0.5% | -10.1 | i | -23.5% | 0.0% | -2.7% | / | / | /
CCN(CC)CCC(c1ccc2c(c1)OCO2)c1c(OC)cc(OC)c2c(C)cc(=O)oc12 (configuration not stated) | / | / | / | -14.3% | -8.3% | / | / | / | /
O=C(O)CCN1C(=O)/C(=C2\C(=O)N(Cc3ccc(F)cc3)c3ccccc32)SC1=S | 33.6% | 16.9 | i | 5.7% | 0.4% | 9.27µM* | -0.9 | -12.3% | 3.98µM*
Cc1cc(C)c2c(=N)c3ccccc3n(CCCCCCCCn3c4ccccc4c(=N)c4c(C)cc(C)nc43)c2n1 | 28.2µM* | 5.4 | ? | -93.5% | ? | 52.1µM* | -9.3 | 1.7% | 28.2µM*
C/C(=N\NC(=O)c1ccccc1)c1ccccc1 | / | -9.9 | / | / | / | / | / | / | /
COc1ccc(Cl)cc1-n1c(=S)sc2c(=O)[nH]c(SCC(=O)NCCC(C)C)nc21 | -6.2% | -3.4 | i | -1.3% | 0.0% | 36.9µM* | 3.0 | 6.6% | 11.2µM*
O=C(NC1CCCC1)C(c1ccncc1)N(C(=O)c1ccco1)c1ccc(F)c(Cl)c1 (configuration not stated) | 12.0% | -10.2 | i | -23.5% | -0.7% | ? | 3.7 | 1.3% | 39.8µM*
COc1ccc(-n2ncc(C(=O)NCc3ccc4c(c3)OCO4)c2C2CCN(C(=O)OC(C)(C)C)CC2)cc1 | / | 0.9 | / | -14.0% | ? | 22.6% | / | / | /
